Test results taken from PubChem BioAssay (NCATS).
Records with an inconclusive call do not appear. The source made the active and inactive calls. The call rests on the fitted dose curve.

The molecules below were run against Atrial natriuretic peptide receptor 1 (Homo sapiens) (UniProt P16066) (assay: Natriuretic polypeptide receptor (hNpr1) antagonism - Pilot CMLD screen (AID 1347052)). Conditions: HEK293 hNpr1 GloSensor cGMP luminescence, ANP-stimulated; series mostly up to 9.22 µM.
Description: In order to identify small molecular compounds that inhibit the hNpr1 receptor we developed a high-throughput assay to measure inhibition of the guanylate cyclase activity of the receptor. cGMP production was measured using a circular permutated Firefly luciferase (FLuc) enzyme functionally linked to the cGMP binding domain of human phosphodiesterase 5 (GloSensor technology pGS-40F, (Fan, F. et al. 2008). The cGMP-sensor was expressed in human embryonic kidney 293 (HEK-293) cells and FLuc activity was measured after stimulation with hNrp agonist peptide. hNrp agonists activates the receptor's associated guanylyl cyclase (GC) domain producing cGMP which then binds to the GloSensor resulting in FLuc activation, the enzymatic activity of which can be measured as bioluminescence with addition of luciferin substrate.
This assay was initially piloted by testing with a small library of specialty compounds.
PROTOCOL TABLES (as described by Inglese J, Shamu CE and Guy RK. 2007)
SEQUENCE No. (e.g., 1, 2, 3, etc.); […] (e.g., Cells, Incubation, Reagent, etc.); VALUE and DESCRIPTION.
1. Cells. Seed 1500 HEK293 cGMP-sensor cells expressing hNpr1 per well in 4uL into Greiner 1536-well white/solid bottom high base, tissue culture-treated plates.
2. Incubation. Incubate plated cells at 37C in 5% CO2, 95% RH overnight.
3. Reagent. Add 1uL per well GloSensor reagent from Promega (2% final concentration) or CO2 independent media vehicle control to respective columns of Greiner 1536-well plates.
4. Incubation. Incubate plated cells at room temperature for 2 h, protect from light.
5. Compounds. Library compounds and A-71915 control added at 23 nL per well, transferred by Pin Tool.
6. Incubation. Incubate plated cells for 30 min. at room temperature, protect from light.
7. Detector. GloSensor baseline pre-read luminescence measured using CCD-based camera (Viewlux).
8. Compound. Add 1uL of hNppA peptide to 0.1 nM final concentration to stimulate hNpr1 or CO2 independent media as vehicle control.
9. Incubation. Incubate treated cells at room temperature for 20 min., protect from light.
10. Detector. GloSensor post-hNppA luminescence measured using CCD-based camera (Viewlux).
NOTES (numbers refer to Sequence numbers above)
1. HEK293 cells expressing hNpr1 and GIP/pGS-40F grown to 85-95% confluence (48-72 h) in T175 culture flasks (CO2 independent media supplemented with 10% FBS, 1% Pen/Strep antibiotics and 1 ug/mL puromycin). Trypsinize and harvest cells from T175 culture flasks and filter through 40 um cell strainer. Cells counted with Invitrogen Countess (30,000,000 - 50,000,000 cells/flask). Cells diluted to a final concentration of 375 cells/uL in CO2 independent media and a Millipore multidrop used to dispense 1500 cells per well (4uL/well) into 13 1536-well Greiner White/Solid bottom, high base tissue-culture treated (TC) plates and one Aurora 1536-well Black/Clear bottom, low base, TC plate (for visual inspection of cell health throughout the duration of the assay).
2. Cells incubated overnight at ambient temperature, 24 h. at 37C in 95% RH incubator protected from light, covered with metal lid with gas-exchange holes.
3. Prepare GloSensor Reagent (Promega): Reconstitute GloSensor luciferase substrate by adding 8.2mL Hepes buffer to 250mg substrate, mix well, protect from light and stored at -80C. Prepare a fresh 12% GloSensor solution in CO2 independent supplemented plating media (see above). Mix well and store at ambient temperature, protected from light. 1uL 12% GloSensor Luciferase Reagent added (2% final concentration) to respective columns of 13 x 1536-well Greiner plate with BioRaptr, 1uL CO2 independent plating media added to respective columns as vehicle control with BioRaptr.
4. Cells incubated for 2 h. at ambient temperature, protected from light with metal lid with gas-exchange holes.
5. A-71915 stock solution prepared (10 mM in DMSO). […]

Atrial natriuretic peptide receptor 1 (Homo sapiens), sequence (P16066 whole entry, looked up, the tested form may be a part): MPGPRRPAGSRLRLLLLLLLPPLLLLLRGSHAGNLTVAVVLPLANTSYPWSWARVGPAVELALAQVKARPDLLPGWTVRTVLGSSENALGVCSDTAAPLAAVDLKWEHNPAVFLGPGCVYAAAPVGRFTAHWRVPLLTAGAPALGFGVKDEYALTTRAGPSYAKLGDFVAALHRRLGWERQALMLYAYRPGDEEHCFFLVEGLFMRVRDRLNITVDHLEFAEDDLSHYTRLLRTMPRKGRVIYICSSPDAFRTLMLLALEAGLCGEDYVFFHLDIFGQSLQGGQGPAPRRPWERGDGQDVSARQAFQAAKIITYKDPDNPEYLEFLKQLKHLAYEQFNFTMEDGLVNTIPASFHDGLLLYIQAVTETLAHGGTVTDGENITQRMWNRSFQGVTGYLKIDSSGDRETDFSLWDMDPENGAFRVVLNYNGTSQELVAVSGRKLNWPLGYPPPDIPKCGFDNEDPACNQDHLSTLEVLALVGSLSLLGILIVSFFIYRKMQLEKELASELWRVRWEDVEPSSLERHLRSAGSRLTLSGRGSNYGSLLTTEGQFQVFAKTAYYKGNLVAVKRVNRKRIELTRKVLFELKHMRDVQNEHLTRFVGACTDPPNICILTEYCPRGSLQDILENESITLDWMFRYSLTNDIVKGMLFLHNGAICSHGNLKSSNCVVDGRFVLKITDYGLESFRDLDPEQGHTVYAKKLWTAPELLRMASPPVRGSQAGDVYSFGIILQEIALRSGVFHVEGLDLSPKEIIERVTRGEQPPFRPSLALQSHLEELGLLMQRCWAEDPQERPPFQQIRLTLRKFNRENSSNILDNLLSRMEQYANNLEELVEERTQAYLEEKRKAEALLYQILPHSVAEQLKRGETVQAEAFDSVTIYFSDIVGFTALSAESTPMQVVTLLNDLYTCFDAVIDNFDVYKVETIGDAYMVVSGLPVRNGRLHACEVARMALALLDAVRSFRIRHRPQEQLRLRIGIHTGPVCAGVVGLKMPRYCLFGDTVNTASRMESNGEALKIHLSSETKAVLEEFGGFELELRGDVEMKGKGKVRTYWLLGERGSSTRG

Row | SMILES | outcome
1 | COC(=O)[C@@]1(C=C2c3ccc(F)cc3[C@@H](OC)[C@@H]2C)[C@@H]2c3ccccc3O[C@@H]21 | inactive
2 | C=C1[C@@H]2CCN3C(=O)N[C@@H](c4ccccc4)[C@@]1(C(=O)OCC)C23 (some centres not stated) | inactive
3 | COC(=O)[C@@]1(C=C2c3ccccc3[C@@H](OC)[C@@H]2C)[C@@H]2Oc3ccccc3[C@@H]21 | inactive
4 | COC(=O)[C@@H]1[C@@H](c2ccccc2)[C@H]2C(=O)c3c(OC)cc(OC)cc3O[C@@]12c1ccc(OC)cc1 | inactive
5 | COC(=O)C1(C)C2CC(C)C(c3ccccc32)N1C(=O)C(F)(F)F (configuration not stated) | inactive
6 | CCC[C@]12CCN3C(=O)N[C@@H](c4ccccc4)[C@](C(=O)OCC)(C1)[C@H]32 | inactive
7 | COC(=O)C1=C[C@H]([C@@H](C)[C@H](OC)c2ccccc2Br)[C@H]2[C@H]1c1ccccc1N2C | inactive
8 | CC(=O)[C@]12C[C@@H]3CCN(C(=O)N[C@@H]1c1ccccc1)[C@@]32C | inactive
9 | CCOC(=O)[C@]12C[C@]3(C)CCCN(C(=O)N[C@@H]1c1ccccc1)[C@@H]32 | inactive
10 | COC(=O)[C@@]1(C=C2c3ccc(F)cc3[C@@H](OC)[C@@H]2C)[C@@H]2Oc3ccccc3[C@@H]21 | inactive
11 | CCOC(=O)[C@]12C[C@]3(C)CCN(C(=O)N[C@@H]1c1ccccc1)[C@@H]32 | inactive
12 | COC(=O)C1=C2CCO[C@@H]2[C@H]2[C@@H](C)[C@H](OC)c3ccccc3[C@H]12 | inactive
13 | C=C(C)C(=O)CP(=O)(OCC)OCC | inactive
14 | CC(=O)[C@]12C[C@]3(C)CCCN(C(=O)N[C@@H]1c1ccccc1)C32 (some centres not stated) | inactive
15 | COC(=O)[C@@]1(C=C[C@@H](C)[C@H](OC)c2ccccc2Br)[C@@H]2Oc3ccccc3[C@@H]21 | inactive
16 | CCOC(=O)[C@]12C[C@@H]3CCN(C(=O)N(C(C)=O)[C@@H]1c1ccccc1)[C@@H]32 | inactive

Row | SMILES | outcome
17 | COC(=O)C1C2CC(C)C(c3ccccc32)N1C(=O)C(F)(F)F (configuration not stated) | inactive
18 | COC(=O)[C@@]12Cc3ccccc3[C@H]1C[C@H](C)[C@@H](C)N2C(=O)C(F)(F)F | inactive
19 | CCOC(=O)[C@@]12[C@@H]3[C@@H](CCN3C(=O)N[C@H]1c1ccccc1)C2(C)C | inactive
20 | COC(=O)C1=C2CCO[C@H]2[C@@H]2[C@@H](C)[C@H](OC)c3ccccc3[C@@H]12 | inactive
21 | CCOC(=O)[C@]12C[C@]3(OC)CCN(C(=O)N[C@@H]1c1ccccc1)[C@@H]32 | inactive
22 | COC(=O)C12CC3=CCC4C(=O)N(c5ccccc5)C(=O)C4C3Cc3ccccc3[C@H]1CNC2=O (some centres not stated) | inactive
23 | CC(=O)[C@]12C[C@@H]3CCCN(C(=O)N[C@@H]1c1ccccc1)[C@@H]32 | inactive
24 | CCOC(=O)[C@@]12C3[C@@H](CCN3C(=O)N[C@@H]1c1ccccc1)[C@@H]2C (some centres not stated) | inactive
25 | COC(=O)[C@]12C[C@@H]3CCN(C(=O)N[C@@H]1c1ccccc1)[C@@]32C | inactive
26 | COC(=O)C1=NN=C(C(=O)OC)[C@@]2(C)c3ccccc3NC12 (some centres not stated) | inactive
27 | CO[C@@H]1c2ccccc2[C@H]2C(C(=O)O)c3c(n(C)c4ccccc34)[C@H]2[C@H]1C (some centres not stated) | inactive
28 | CCOC(=O)[C@]12C[C@@H]3OCCN(C(=O)N[C@@H]1c1ccccc1)[C@@H]32 | inactive
29 | CC(=O)[C@]12[C@H](c3ccccc3)[C@@H]3CCN(C(=O)N[C@H]1c1ccccc1)[C@@]32C | inactive
30 | COC(=O)C1c2c(n(C)c3ccccc23)[C@H]2[C@@H](C)[C@H](OC)c3ccccc3[C@@H]12 (some centres not stated) | inactive
31 | COC(=O)C1=C2CCCO[C@H]2[C@@H]2[C@@H](C)[C@H](OC)c3ccccc3[C@@H]12 | inactive
32 | CC(=O)[C@@]12C3[C@@H](CCN3C(=O)N[C@H]1c1ccccc1)[C@H]2c1ccccc1 (some centres not stated) | inactive
